In all, about 33,000 sequences were measured (“E-score (-0.5 to 0.5)”: median about -0.011, highest 2% from about 0.28 on). Shown is part of a subset that was picked to be rich in the highest values.
Biological target: T1, Gcr1 (UniProt P07261)
T1 sequence: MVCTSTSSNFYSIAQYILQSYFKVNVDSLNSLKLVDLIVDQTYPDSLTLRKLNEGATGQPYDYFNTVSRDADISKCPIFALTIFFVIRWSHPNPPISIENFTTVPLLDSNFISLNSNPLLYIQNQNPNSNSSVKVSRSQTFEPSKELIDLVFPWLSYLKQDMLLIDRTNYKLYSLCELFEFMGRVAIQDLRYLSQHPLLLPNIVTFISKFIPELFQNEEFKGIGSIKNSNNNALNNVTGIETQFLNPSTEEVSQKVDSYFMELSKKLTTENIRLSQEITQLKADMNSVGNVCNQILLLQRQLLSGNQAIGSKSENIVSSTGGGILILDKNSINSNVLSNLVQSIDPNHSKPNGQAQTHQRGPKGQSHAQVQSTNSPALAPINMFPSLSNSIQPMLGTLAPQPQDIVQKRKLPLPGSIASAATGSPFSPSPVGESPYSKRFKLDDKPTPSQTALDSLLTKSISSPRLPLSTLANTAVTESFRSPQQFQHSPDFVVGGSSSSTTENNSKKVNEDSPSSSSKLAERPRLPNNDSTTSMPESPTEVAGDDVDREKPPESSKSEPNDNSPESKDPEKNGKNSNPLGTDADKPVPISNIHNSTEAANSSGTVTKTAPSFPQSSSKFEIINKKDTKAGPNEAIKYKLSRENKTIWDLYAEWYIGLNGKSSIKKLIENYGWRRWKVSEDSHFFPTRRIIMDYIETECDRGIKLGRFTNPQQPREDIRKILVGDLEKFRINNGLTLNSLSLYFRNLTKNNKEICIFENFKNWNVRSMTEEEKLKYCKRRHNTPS
Assay: PBM E-score (8-mer binding enrichment) (E-score (-0.5 to 0.5)); higher = stronger / more preferred TF binding
Details: protein concentration: 100 nM; construct: GST-full length
Outline: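 Full-length yeast transcription factors or their DNA-binding domains, GST-tagged and expressed with PURExpress, were applied at about 100-200 nM to universal all-10-mer Agilent arrays. These arrays had been made double-stranded by primer extension on fresh or once-stripped slides. Detection used fluorescent anti-GST, normalisation used masliner, and E-scores for ungapped eight-base words pooled with reverse complements came from the Universal PBM Analysis Suite.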

Sequence	PBM E-score
ACGGCGCT	-0.00448
AGGAGCCT	0.109
ATTCAGGA	0.282
ACAAGAAG	0.415
CGGGCCGC	0.0123
CCTGATCC	0.0357
GACCCCCC	-0.241
CTCCAGAA	0.0346
ATAGTAGG	0.051
CCACTTCG	0.0958
AAAAGACG	0.131
TGCTGGAA	0.136
GATCCCCA	0.28
GAGGACGA	-0.0483
GGAGCGGA	0.187
AATAGGAA	0.352
ACGTCCCA	-0.153
AGATCGAT	-0.137
CCCACTTA	0.0227
AGCGCCCA	0.183
ACGGAACC	0.0697
AAGGCTGC	0.302
TAAACCGA	-0.235
AGCCAAGC	-0.0873
CGCGTTAA	-0.167
AAGAAACC	0.0595

Sequence	PBM E-score
GATTAAGC	0.0627
CGCCGGGC	-0.0527
CCAGAATA	0.283
ACAAAGAG	-0.078
AATTACAT	0.0891
CGGCCCTA	-0.253
CGAATGTA	-0.0414
GAATCCCC	0.0893
CGAAAGGC	0.0349
AACAAGTG	0.0405
GCATCCTA	0.4
CTAATTTA	0.291
CAGGAATA	0.134
AGGAAGTC	0.337
GGCAGCCA	0.422
AAAAGTAT	-0.0691
AAGGTATC	0.158
ATAGTAGA	0.191
TTCCACAA	0.347
CTGGAAGA	0.0722
CGATGCCA	0.156
CCCACTAA	0.241
CTCCAATA	0.075
AATTCCCA	-0.0967
CCCCGCCC	0.338
AGTTATTC	0.0537

Sequence	PBM E-score
AACTTCCC	-0.0101
CAGCACCA	0.277
AACCAGTA	0.315
ATGGATCA	-0.201
AGATGCTG	0.282
CTGGCGCC	0.319
CCGGTATA	0.191
GGACGCAC	0.127
AATACTGT	0.0108
CGCTTCCA	0.351
CTAAACGC	0.0998
ACCCTGAA	0.192
AATGGATG	0.134
CATGCCTC	-0.101
GGCGCCCC	0.308
GCGCAGCA	-0.0801
AGGCGCAT	0.0287
CAAGCTGC	0.149
ATGCAAAC	0.115
CTGGCACA	-0.0796
AGATGAGG	-0.0257
CCAGATCC	0.185
ACGCTTCA	-0.0408
AGGCTGCC	0.382
GGGACCCA	0.303
CAGGCCGA	-0.0271

Sequence	PBM E-score
TCCTGGAA	0.162
GATTAGGA	0.169
AGGTAAAG	-0.112
CAGTGGAA	0.244
TCCCCAAA	0.226
AGGAATAC	0.0815
AGGCAGAT	0.0845
CGCCGACG	0.0121
GACCAGAA	0.131
TACCTCTA	0.238
CAGATGCC	0.217
GATGCTAA	0.372
TAAGCTAA	-0.153
CAGTGGTA	0.115
CGAACTAC	0.00469
ACATCCAG	0.251
CAGACGCG	0.136
AGCACACC	-0.188
CGCGTCCA	0.245
CGGGGTGC	0.226
CGCCCTAG	0.143
AAATCTGG	0.292
AGGTGCCA	0.191
AAAGAAGC	0.262
AAACTGGT	0.178
CTGGATCC	0.346

Sequence	PBM E-score
CCACTACA	0.194
CAGGATCA	-0.179
AAAGCTCC	-0.0149
CCCAATAA	0.0668
GATGCTGC	0.276
ATTCCAAC	0.221
GAAGCTGA	0.322
AGCGTCCT	0.426
AACCAGAT	0.228
TAGCACCA	0.323
GCTCGACC	0.00687
GCGTCCTA	0.43
AACAGGAG	-0.0445
AGCATCTC	0.121
ACTATAGA	0.0257
CATACCGA	0.0765
CATGCCGA	0.041
GCTCCGGA	0.121
CAATAGGA	0.13
AGCATCCC	0.33
CGGGCGCA	0.0492
GGGCCAAC	-0.13
AAAATGCG	0.143
GCGATCAC	-0.0279
GGTATCGA	0.00098
CCGCACAC	-0.0537

Sequence	PBM E-score
TAGGCGCA	0.225
CGGGACCC	0.306
TATTCCAA	0.224
ATCCAAAC	-0.03
CAACTTCA	-0.0643
AAAGAGAC	0.0252
CGGACGTC	0.134
CGCATCGA	0.0887
AGCATCCA	0.457
ACGCTGCC	0.339
ATCCCCGA	0.0266
GGACCGAA	0.0294
GTAGCTGA	-0.023
ACGCTTCG	-0.0461
TGAAAGCA	0.00794
ATGGATGC	0.389
ATCGAGCG	-0.167
GGCAAACA	-0.14
AATTGTTC	0.0249
GCTGGTAA	0.122
CGCTGCCG	0.175
CGATTCCC	0.0331
CGATTTAC	-0.039
CACTTGAG	0.00447
AGGCGAGC	-0.0288
CAGGCGCC	0.361

Sequence	PBM E-score
AGCAACCG	0.0554
GGTGGTCA	-0.132
AGCAAGTA	-0.149
GTCCGCAC	-0.0732
AACAGGAT	0.318
TCACTAAA	0.134
AAAATCCG	0.111
ACCGGATC	0.0302
AAACCAAC	0.0391
ACTTCCAT	0.145
AATACAGA	-0.0124
GGGTGATA	0.0068
AGTGGCTA	-0.0284
CCACCATC	0.0892
GACGCCTC	0.282
GGGAGTGA	-0.0739
GCAATCGC	-0.113
AGTGCCCA	0.0254
GCAGCAGC	0.307
TAAGCCAA	0.0672
AATTTGAG	0.137
CTACTATC	0.146
GTCGGCAA	0.0614
CCGGCGTC	0.402
CTACCGTC	-0.0298
CCACTAAA	0.314

Sequence	PBM E-score
AAGAAGCG	0.0955
GCAGTGGA	0.11
GAACGCTA	-0.111
GTACTTGA	-0.209
CTGCTTCC	0.177
GCCTGTGA	0.0496
CATCACGG	-0.01
AGCGTCCG	0.165
AGACGCTC	0.185
AAGGGGTC	-0.19
AGGCTGCA	-0.0233
GGCATCCC	0.4
CCTCTCGC	-0.0389
AGCAGCAT	-0.00516
GCGGAAGC	0.314
GTCAAAAA	0.144
GAGCTGCC	0.187
AAATGGTT	0.0753
ACACTGGT	0.035
CTTCCAGA	0.341
AGCGGGCA	-0.156
AGTTCCCA	0.22
ATCCACGA	0.0269
AGGCCAGG	-0.25
CTTCCAAG	-0.132
GGCCCCCA	0.231

Sequence	PBM E-score
ATTCCAGC	0.299
CTGGTCAA	0.0775
GAACCCGA	0.195
AGGGGAAA	0.0362
CCAAAATC	0.136
AGGATCCG	0.0808
GAGAGTGA	-0.261
CGGCGCTA	-0.00295
AGGGCAGC	0.0608
AGACATTA	-0.0316
AGGCAGCA	0.0795
AGTCCTCG	-0.0287
CTGTTGGA	0.103
CGGATCAG	0.11
GCCTGTAA	0.109
CACCACTA	0.298
AGCAGCCC	0.2
AGGCGCCA	0.268
AATACCGA	0.0609
ACGGATTC	0.237
CCCAACGG	-0.0188
ATTGCTAC	0.11
AATGGCGC	0.253
AACTACTG	-0.0124
CCCTATAA	0.141
TATTGGGA	-0.02

Sequence	PBM E-score
GATGCCCA	0.378
AACAGGTA	0.269
GGTGGGGA	0.345
ATTCCAGA	0.286
AGTGGACA	-0.0203
AACATCCA	0.193
TAGACCTA	-0.0537
ATCCAAAG	0.189
ATACGAAT	0.113
ACTCGTTC	-0.0676
CTTGGTTC	0.149
ACAGGCAG	0.252
AATGCCGA	-0.178
ACGGATGC	0.183
ATTCCTAG	-0.0289
GGCTCCCA	0.348
AGTTTAAT	0.0173
CTCAATCA	0.119
AGTGCCGA	-0.0356
GGGATCCA	0.347
CCAGAGCG	-0.144
GATGCGGC	0.299
AATTAGGA	0.315
CCCTGCCA	0.0623
TGCTTCCA	0.146
ACAGGGAC	0.107

Sequence	PBM E-score
AACCAAGG	-0.00121
GACTGTCA	-0.154
AAAGTCTT	-0.247
AAGATTCC	0.271
AAGGTTCA	-0.179
ACACCCTA	-0.021
ACAAGCAT	0.15
CCGCTTCG	0.0926
ACTTCTCG	-0.0046
ACACTCGT	-0.152
AGAAGCCG	0.399
TACCAGTA	0.224
AACCAGAC	-0.0315
AGAGGTAT	0.196
AAGATCCT	0.0935
CTCTGCGC	-0.22
CGGCGTGC	-0.094
AAGATGCG	0.198
AATAGGCG	0.168
CCTTCCGA	-0.12
AGTGGTGG	0.305
CTCTGCAC	-0.0576
GGACTCCA	0.345
ATAGGATA	-0.0284
CGAAGCCA	0.272
ATCTAGCC	0.0906

Sequence	PBM E-score
TCATCTAA	-0.0664
CCCCTGTA	0.284
GTATTTAA	0.117
CGGGCGTC	0.307
CTTCTATA	0.187
CAAGAGAA	0.0254
ACGGCTCT	-0.00284
TCCCTCAA	0.00435
CACGCAGC	0.295
CAACTGGC	0.0226
CAACGCTG	-0.0977
GCCAGCCC	-0.0556
CCACTAGG	0.287
ACCGGATG	0.349
CTTCCGGA	0.347
CTGGTTCA	-0.192
ACCCTGCG	-0.0486
CGGCTACC	0.0369
AAGAATCA	0.142
GAGTGGAC	-0.0196
GATGGAAA	0.029
CAAGCCCA	-0.244
TAGCCTCA	-0.053
GGCATCAA	0.0535
CTTCCAAC	0.181
CGGGCATA	-0.232

Sequence	PBM E-score
AGGATCCC	0.379
GCGGGCAA	-0.146
AGGAAGCA	0.13
GAAGCTTA	0.136
GCGCTTCC	0.348
ATGGGTGG	-0.0217
ACTCTAGG	-0.0525
ATACGTAA	0.053
AGGAAGTG	0.213
CCGGGACA	-0.0293
TATGCCAA	-0.104
CCGGTACG	-0.0393
TGCACCAA	-0.133
ATAGAGGC	0.174
ATAGTGAA	-0.116
ACATCCGA	-0.104
ACTTCCGA	0.0686
CGGATGTC	0.0736
AAGGAATC	0.26
TCCTCTAA	0.282
CCCGGGGC	0.0219
TGGCGCAA	-0.0289
ATGCTGGA	0.0516
TGGCACCA	0.321
TGAAACCA	0.106
ATTAGTGA	0.0812

Sequence	PBM E-score
CTACAGGA	0.204
CCATTTAC	0.0873
GCGAAGAC	-0.133
CACCTGCC	-0.127
GAGCGCCC	0.234
CGCCGCAG	0.103
GAGGAAGA	0.171
CTCAATAC	-0.00463
CCAGATAC	0.294
AAGGAGGT	-0.0668
GGTATTCA	0.0919
GGAATTCA	0.192
TAGAGGAA	0.396
TCGCCGCA	0.0198
AGTGCTTC	-0.0411
CTGGAAGC	0.45

— the supplement of paper PMC3334620
